PubChem BioAssay (NCI)
This is part of a sample that, as a whole, favours compounds with a hit. Of some 83,000 tested, about 20% had one in any assay.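 Interpretation: 100, growth as untreated; towards 0, rising growth inhibition; 0, no net growth; 0 to -100, cell death. Compounds scoring below 10 were considered active.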 Values without a mark were called inactive. Activity calls are given as the source filed them.

tested on: MDA-MB-468 breast; assay: NCI-60 one-dose screen, 48 h (100 = growth as untreated, 0 = no growth, -100 = all killed); settings: 10 µM unless noted

Row | SMILES | growth
1 | O=C(Nc1ccc(Oc2ccc(F)cc2)c(Cl)c1)c1cccnc1 | 57.2%
2 | CCOC(=O)C(=O)C(C(=O)OCC)c1ccccc1 (stereo not given) | 111%
3 | COC(=O)Nc1cccc(Cl)c1OC | 90.1%
4 | O=C(NCCNc1cc(-c2cn(-c3ccccc3)nc2-c2cccc(O)c2)ccn1)Nc1ccccc1 | 64.9%
5 | CSc1nc2c(c(=O)[nH]1)C1(C(=O)Nc3ccccc31)c1c(nc(SC)[nH]c1=O)N2 | 93.1%
6 | CCN(CC)CCNC(=O)C(Cl)=C1C(Cl)=C(Cl)C(Cl)=C1Cl | 75.8%
7 | COc1ccc(-c2nc3cc(C(=O)Nc4cc(OC)c(OC)c(OC)c4)ccc3n2C2CCCCC2)cc1 | 128%
8 | N#Cc1c(-c2ccc(F)cc2)nc(N/N=C/c2c[nH]c3ccccc23)nc1N1CCOCC1 | 25.2%
9 | NC(=S)N/N=C(/c1ccccc1)c1ccccc1N | 18.4%
10 | C=CCn1c(SCC(=O)Nc2ccc(C(=O)/C=C/c3ccc(OC)cc3)cc2)nnc1-c1ccccc1 | 93.9%
11 | C1=NCCc2ccccc21 | 109%
12 | CCOP(=O)(OCC)OC[C@]12CCC(C)(C)C[C@H]1C1=CC[C@@H]3[C@@]4(C)C/C(=C\c5cccnc5)[C@H](OP(=O)(OCC)OCC)C(C)(C)[C@@H]4CC[C@@]3(C)[C@]1(C)CC2 | -0.445% (active)
13 | COc1ccc(C2c3ccccc3NC(=O)N2C2CCN(C)CC2)c(OC)c1 (stereo not given) | 88.3%
14 | COc1cc(CCC[P+](c2ccccc2)(c2ccccc2)c2ccccc2)c(OC)c2c1OCO2 | -25.3% (active)
15 | CCNC(=O)c1[nH]cc(-c2ccc(OC)cc2)c1-c1cc(OC)c(OC)c(OC)c1 | 18.5%
16 | CCC1=C[C@@H]2CN(C1)Cc1c([nH]c3ccccc13)[C@@](C(=O)OC)(c1cc3c(cc1OC)N(C)[C@H]1[C@@](O)(C(=O)OC)[C@H](OC(C)=O)[C@]4(CC)[C@@H]5C[C@@H]5CN5CC[C@]31[C@@H]54)C2 | -31.7% (active)
17 | c1cn2cc(-c3ccc4ncn(C5CCCCC5)c4c3)nc(-c3ccc4c(c3)ncn4C3CCCCC3)c2n1 | -20.2% (active)
18 | O=C(O)c1cccnc1Br | 102%
19 | O=C(NCCCNc1cc(-c2cn(-c3ccccc3)nc2-c2cccc(O)c2)ccn1)c1ccc(F)cc1 | -41.4% (active)
20 | CN(C)C(=O)c1cc2cnc(Nc3ccc(-c4csc5c(=S)cc(N6CCOCC6)oc45)cc3)nc2n1C1CCCC1 | 1.46% (active)

Row | SMILES | growth
21 | O=c1oc2ccccc2cc1C1=NN=C(SCc2ccccc2)SC1 | 118%
22 | c1ccc2[nH]c(Cc3nc4ccccc4[nH]3)nc2c1 | 102%
23 | CC(=O)OC[C@]12CC[C@@H](c3cn(Cc4ccc(Cn5cc([C@@H]6CC[C@]7(COC(C)=O)CC[C@]8(C)[C@H](CC[C@@H]9[C@@]%10(C)CC[C@H](OC(C)=O)C(C)(C)[C@@H]%10CC[C@]98C)[C@@H]67)nn5)cc4)nn3)[C@@H]1[C@H]1CC[C@@H]3[C@@]4(C)CC[C@H](OC(C)=O)C(C)(C)[C@@H]4CC[C@@]3(C)[C@]1(C)CC2 | 102%
24 | N#C/C(=N\Nc1ccc(Cl)cc1)C(=O)C1CC1 | 27.1%
25 | Cc1c(Cn2cc(COc3ccc(Br)cc3)nn2)c(C)c(Cn2cc(COc3ccc(Br)cc3)nn2)c(C)c1Cn1cc(COc2ccc(Br)cc2)nn1 | 109%
26 | O=C(CO[N+](=O)[O-])Nc1ccc(C(=O)/C=C/c2ccc3c(c2)OCO3)cc1 | 91.9%
27 | C=C(C)[C@@H]1CC[C@]2(C(=O)N3CCN(CC)CC3)CC[C@]3(C)[C@H](CC[C@@H]4[C@@](C)(CCC(=O)N5CCN(CC)CC5)[C@H](C(=C)C)CC[C@]43C)[C@@H]12 | 43.4%
28 | Brc1cccc(-c2cc(-c3ccc4c(c3)OCCCO4)[nH]n2)c1 | 50.6% [25 µM]
29 | CNS(=O)(=O)c1n[nH]nc1-c1cc(C(C)(C)C)c(O)c(C(C)(C)C)c1 | 92.2%
30 | Nc1cc(Cl)c(S(N)(=O)=O)cc1S(N)(=O)=O | 99.3%
31 | CC(C)C1CCC(C)C(O)C1 (stereo not given) | 98.5%
32 | Cn1ncc2cc3c(Nc4ccc(Cl)cc4)cccc3nc21 | 79%
33 | O=CN1N=C(c2ccc(Cl)cc2)CC1c1cccc(Nc2ccnc3cc(Cl)ccc23)c1 (stereo not given) | -0.854% (active)
34 | COc1cc(/C=N/NC(=O)c2cnn3c2NC(c2ccccc2)C3)ccc1OC1CCCC1 (stereo not given) | 23.3%
35 | COc1cccc(NC(=O)c2c(-c3ccccc3)c(-c3ccccc3)n[nH]c2=O)c1 | 92.4%
36 | CCc1n(Cc2ccc3ccccc3n2)cc[n+]1Cc1ccc2ccccc2n1 | -30.1% (active)
37 | Cc1ccc(-c2cc(-c3ccc(C)cc3)nc(N3CCN(CCNc4ccnc5cc(Cl)ccc45)CC3)n2)cc1 | 36.4%
38 | N#Cc1cccc(CN2CCc3ncn(Cc4ccc(Cl)cc4)c(=O)c3C2)c1 | -21.8% (active)
39 | FC(F)(F)c1cc(-c2nnc3n2N=C(Cl)CS3)cc(C(F)(F)F)c1 | 84.4%
40 | Oc1c(Cl)cc(Cl)c(Cl)c1CNCCNCc1c(O)c(Cl)cc(Cl)c1Cl | 2.91% (active)
